Results on 32 compounds are retold here after PubChem BioAssay AID743354 (Broad Institute, 2014).

Potency and affinity values are given separately. The source made the active and inactive calls.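 Rule for the calls: active = cytotoxic signal drop with a fitted half-maximal concentration at most twice the top valid tested dose; inconclusive = flat fit with moderate signal loss, or poor fit quality; inactive = opposite effect, flat response, or potency beyond limit.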

The assay is described as follows: HEK293 cell cytotoxicity, dose response, cytotoxicity control, luminescence, dry powder, set 12 (AID 743354). Particulars: HEK293T viability, CellTiter-Glo ATP luminescence, 72 h; series mostly up to 26 µM.
With `CC(=O)c1ccc(N2CCN(C(=O)c3ccc4c(c3)OCO4)CC2)cc1`, the compound was called inactive. The same measure for `CN1c2ccc(-c3cccc(F)c3)cc2[C@@H]2[C@@H](CCN2C(=O)c2ccc3c(c2)OCO3)[C@H]1CO`: “inactive”; for `CCCCCCCC(=O)N1CC[C@@H]2[C@@H](CO)N(C)c3ccc(-c4cccc(F)c4)cc3[C@@H]21`: “inactive”. `CCC(=O)N1CC[C@@H]2[C@@H](CO)N(C)c3ccc(-c4ccc(F)cc4)cc3[C@@H]21`: the outcome was inactive. The entry for `CC(C)NC(=O)N1CC[C@@H]2[C@@H](CO)N(C)c3ccc(-c4ccc(F)cc4)cc3[C@@H]21` is “inactive”; for `COCC(=O)N1CC[C@@H]2[C@@H](CO)N(C)c3ccc(-c4cccc(F)c4)cc3[C@@H]21` it is “inactive”. Turning to `CN1c2ccc(-c3cccc(F)c3)cc2[C@H]2[C@H](CCN2C(=O)Cc2ccccc2)[C@H]1CO`, the outcome was inactive. In the case of `CNC(=O)c1ccc(N2CCN(C(=O)c3ccc4c(c3)OCO4)CC2)cc1`, the outcome was inactive.

On to `COC(=O)c1ccc(N2CCN(C(=O)c3ccc4c(c3)OCO4)CC2)cc1`, for which the outcome was inactive. Take `CC(=O)c1ccc(N2CCN(C(=O)c3ccccc3Cl)CC2)cc1`: the call was inactive.

`COc1cccc(NC(=O)N2CC[C@@H]3[C@@H](CO)N(C)c4ccc(-c5cccc(F)c5)cc4[C@@H]32)c1`: the call was inactive. Regarding `CC(C)NC(=O)N1CC[C@@H]2[C@@H](CO)N(C)c3ccc(-c4cccc(F)c4)cc3[C@@H]21`, the result was inactive. For `CC(=O)c1ccc(NCCNC(=O)c2ccc3c(c2)OCO3)cc1`, the call was inactive. The entry for `COc1ccc(NC(=O)N2CC[C@@H]3[C@@H](CO)N(C)c4ccc(-c5ccc(F)cc5)cc4[C@@H]32)cc1` is “inactive”. For the compound `CC(=O)c1ccc(N2CC3(CN(C(=O)c4ccc5c(c4)OCO5)C3)C2)cc1`, the compound was called inactive.

`COc1ccc(NC(=O)N2CC[C@@H]3[C@@H](CO)N(C)c4ccc(-c5cccc(F)c5)cc4[C@@H]32)cc1`: the outcome was inactive.

On to `COc1ccccc1NC(=O)N1CC[C@@H]2[C@@H](CO)N(C)c3ccc(-c4cccc(F)c4)cc3[C@@H]21`, for which the compound was classed as inactive. The entry for `CN1c2ccc(-c3ccc(F)cc3)cc2[C@H]2[C@H](CCN2C(=O)Nc2cc(F)ccc2F)[C@H]1CO` is “inactive”; for `CC(=O)c1ccc(N2CCN(C(=O)c3ccc4c(c3)OCO4)[C@H](C)C2)cc1` it is “inactive”; for `CNS(=O)(=O)c1ccc(N2CCN(C(=O)c3ccc4c(c3)OCO4)CC2)cc1` it is “inactive”. In the case of `CN1c2ccc(-c3cccc(F)c3)cc2[C@H]2[C@H](CCN2C(=O)Nc2ccccc2F)[C@H]1CO`, the outcome was inactive. As to `CCCNC(=O)N1CC[C@@H]2[C@@H](CO)N(C)c3ccc(-c4ccc(F)cc4)cc3[C@@H]21`, the compound was called inactive.

In the case of `CN1c2ccc(-c3ccc(F)cc3)cc2[C@H]2[C@H](CCN2C(=O)Nc2ccc(F)cc2)[C@H]1CO`, the outcome was inactive. The entry for `CN1c2ccc(-c3ccc(F)cc3)cc2[C@H]2[C@H](CCN2C(=O)Cc2cccnc2)[C@H]1CO` is “inactive”. As for `CN1c2ccc(-c3cccc(F)c3)cc2[C@@H]2[C@@H](CCN2C(=O)c2ccc3c(c2)OCO3)[C@@H]1CO`, the result was inactive.

As for `CN(C)C(=O)c1ccc(N2CCN(C(=O)c3ccc4c(c3)OCO4)CC2)cc1`, the outcome was inactive.

As to `CN1c2ccc(-c3cccc(F)c3)cc2[C@H]2[C@H](CCN2C(=O)CCCCCCC(=O)O)[C@H]1CO`, the outcome was inactive. For `COc1ccccc1C(=O)N1CCN(c2ccc(C(C)=O)cc2)CC1`, the compound was called inactive. The entry for `COc1ccccc1NC(=O)N1CC[C@@H]2[C@@H](CO)N(C)c3ccc(-c4ccc(F)cc4)cc3[C@@H]21` is “inactive”; for `CN1c2ccc(-c3cccc(F)c3)cc2[C@H]2[C@H](CCN2C(=O)c2ccc3c(c2)OCO3)[C@@H]1CO` it is “inactive”; for `CN1c2ccc(-c3cccc(F)c3)cc2[C@H]2[C@H](CCN2C(=O)Cc2cccnc2)[C@H]1CO` it is “inactive”. For the compound `CN1c2ccc(-c3ccc(F)cc3)cc2[C@H]2[C@H](CCN2C(=O)Cc2ccccn2)[C@H]1CO`, the compound was classed as inactive.
